Measured values: PubChem BioAssay (EPA / NIEHS)
Inconclusive results are not listed. Calls of active or inactive are those of the source. The calls were made as follows, unless noted: active = hit-call score of the fitted dose curve at least 0.9, where 1 is the maximum; inactive = score below 0.9.

What was measured:
[1] = ATG_PBREM_CIS: Attagene CIS-FACTORIAL HepG2 Assay for human Phenobarbital-responsive Enhancer Module (PBREM) (AID 2282955); conditions: HepG2 PBREM cis-reporter, Attagene multiplexed transcription; actives raise or lower the signal
Method in brief: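 Measures endogenous factor action on a phenobarbital-responsive enhancer module. HepG2 transiently carrying cis reporters, 24 h treatment, mRNA read-out by RT-PCR plus capillary electrophoresis.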

[2] = ATG_PPRE_CIS: Attagene CIS-FACTORIAL HepG2 Assay for human Peroxisome Proliferator-activated Response Element (PPRE) (AID 2282958); conditions: HepG2 PPRE cis-element reporter, Attagene transcription factor profiling; actives raise or lower the signal
Method in brief: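 PPRE activity in HepG2: transient cis-reporter transfection, 24 h compound incubation, reporter mRNA by RT-PCR and CE fluorescence; gain/loss fitted against DMSO.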

[3] = ATG_RORE_CIS: Attagene CIS-FACTORIAL HepG2 Assay for human RAR-related Orphan Receptor Element (RORE) (AID 2282959); conditions: HepG2 Attagene cis-factorial RORE reporter, mRNA; actives raise or lower the signal
Method in brief: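 A 24-hour exposure of transfected HepG2 hepatoma cells precedes RNA isolation and reporter RT-PCR. Labeled products are digested with HpaI and resolved by capillary electrophoresis, with gain or loss of signal scored relative to DMSO.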

[4] = ATG_Sox_CIS: Attagene CIS-FACTORIAL HepG2 Assay for human SRY-box transcription factor (SOX) (AID 2282960); conditions: HepG2 Attagene cis-factorial SOX reporter, mRNA; actives raise or lower the signal
Method in brief: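 HepG2, cis reporter units, 24 h exposure. Reporter mRNA: RT-PCR → FAM labelling → HpaI → CE fluorescence. Bidirectional fit vs DMSO.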

[5] = biological target: Transcription factor Sp1 (Homo sapiens) (UniProt P08047); experiment: ATG_Sp1_CIS: Attagene CIS-FACTORIAL HepG2 Assay for human Specificity Protein 1 (Sp1) (AID 2282961); conditions: HepG2 Sp1 cis-reporter transcription, actives raise or lower the signal
Transcription factor Sp1 (Homo sapiens), sequence (P08047 whole entry, looked up, the tested form may be a part): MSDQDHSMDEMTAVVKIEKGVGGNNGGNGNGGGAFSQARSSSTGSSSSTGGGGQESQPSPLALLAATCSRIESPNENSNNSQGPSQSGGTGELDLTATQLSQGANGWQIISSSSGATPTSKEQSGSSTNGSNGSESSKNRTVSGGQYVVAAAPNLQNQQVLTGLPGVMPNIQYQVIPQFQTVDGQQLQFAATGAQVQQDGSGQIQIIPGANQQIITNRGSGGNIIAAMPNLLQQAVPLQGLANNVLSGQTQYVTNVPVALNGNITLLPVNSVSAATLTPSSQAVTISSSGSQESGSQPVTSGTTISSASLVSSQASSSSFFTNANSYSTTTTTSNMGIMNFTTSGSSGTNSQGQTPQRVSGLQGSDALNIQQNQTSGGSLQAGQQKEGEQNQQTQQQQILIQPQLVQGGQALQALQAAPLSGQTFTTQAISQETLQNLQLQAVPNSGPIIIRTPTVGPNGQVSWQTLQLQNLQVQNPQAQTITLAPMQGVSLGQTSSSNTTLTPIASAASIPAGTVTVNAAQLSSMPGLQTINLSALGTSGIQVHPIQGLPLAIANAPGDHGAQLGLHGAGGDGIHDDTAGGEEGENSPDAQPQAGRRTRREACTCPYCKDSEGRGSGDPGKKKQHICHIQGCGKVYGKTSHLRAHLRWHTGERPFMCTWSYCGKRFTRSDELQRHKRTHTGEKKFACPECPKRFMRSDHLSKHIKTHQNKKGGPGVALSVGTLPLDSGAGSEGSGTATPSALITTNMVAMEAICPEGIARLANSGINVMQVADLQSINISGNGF
Method in brief: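 Liver-derived HepG2 cells, cis-element reporter library, 24 h treatment; RNA isolated, cDNA amplified with reporter-specific primers, FAM-labeled fragments sized on capillary analyzer. DMSO baseline, bidirectional curve fit.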

[6] = ATG_SREBP_CIS: Attagene CIS-FACTORIAL HepG2 Assay for human Sterol Regulatory Element Binding (SREBP) (AID 2282962); conditions: HepG2 Attagene cis-factorial SREBP reporter, mRNA; actives raise or lower the signal
Method in brief: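 Endogenous factor activity is measured in HepG2 through multiplexed reporter units under cis-element control. Following a 24 h incubation, reporter transcripts are reverse-transcribed, PCR-amplified and sized by capillary electrophoresis; activity is fitted in both directions relative to DMSO.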

[7] = biological target: Signal transducer and activator of transcription 3 (Homo sapiens) (UniProt P40763); experiment: ATG_STAT3_CIS: Attagene CIS-FACTORIAL HepG2 Assay for human Signal Transducer and Activator of Transcription 3 (STAT3) (AID 2282963); conditions: HepG2, Attagene cis-factorial STAT3 reporter transcription; actives raise or lower the signal
Signal transducer and activator of transcription 3 (Homo sapiens), sequence (P40763 whole entry, looked up): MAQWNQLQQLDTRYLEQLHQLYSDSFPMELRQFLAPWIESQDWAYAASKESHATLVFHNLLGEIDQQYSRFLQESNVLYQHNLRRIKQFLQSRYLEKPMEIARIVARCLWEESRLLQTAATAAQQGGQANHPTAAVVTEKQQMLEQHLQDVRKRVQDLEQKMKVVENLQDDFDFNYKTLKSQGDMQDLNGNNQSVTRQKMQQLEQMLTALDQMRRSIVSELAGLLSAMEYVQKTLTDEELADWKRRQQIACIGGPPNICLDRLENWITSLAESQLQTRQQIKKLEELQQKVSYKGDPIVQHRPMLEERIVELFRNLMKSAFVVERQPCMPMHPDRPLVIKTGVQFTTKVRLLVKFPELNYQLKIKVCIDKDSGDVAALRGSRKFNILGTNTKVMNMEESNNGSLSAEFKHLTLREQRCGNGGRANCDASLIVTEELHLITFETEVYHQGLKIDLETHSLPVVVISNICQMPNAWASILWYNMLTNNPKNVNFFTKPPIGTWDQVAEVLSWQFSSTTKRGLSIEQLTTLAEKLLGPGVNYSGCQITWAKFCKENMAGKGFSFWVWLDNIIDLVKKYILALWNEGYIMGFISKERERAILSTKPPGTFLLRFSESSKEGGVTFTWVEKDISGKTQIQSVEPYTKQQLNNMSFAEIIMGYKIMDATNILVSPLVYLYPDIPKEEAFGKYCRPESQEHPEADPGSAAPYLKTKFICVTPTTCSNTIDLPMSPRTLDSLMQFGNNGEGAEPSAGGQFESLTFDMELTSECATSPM
Method in brief: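 HepG2, MRTU-transfected, 24 h dosing. RNA → RT → PCR → FAM label → HpaI → CE. Bidirectional fit vs DMSO.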

[8] = ATG_TA_CIS: Attagene CIS-FACTORIAL HepG2 Assay for human TA Basal Promoter (AID 2282964); conditions: HepG2 Attagene CIS-factorial TA basal promoter reporter; actives raise or lower the signal
Method in brief: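 Transient MRTU transfection of HepG2 preceded 24 h compound exposure. Reporter mRNA levels were then read by RT-PCR with capillary electrophoresis, and this background-control endpoint was fitted bidirectionally to DMSO.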

[9] = ATG_TCF_b_cat_CIS: Attagene CIS-FACTORIAL HepG2 Assay for human T-Cell-Factor with beta-catenin (TCF/b-cat) (AID 2282965); conditions: HepG2 TCF/beta-catenin cis-reporter transcription, actives raise or lower the signal
Method in brief: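 HepG2 cells transiently transfected with multiple cis-promoter-regulated reporter transcription units, so endogenous transcription factor activity is measured. Reporter mRNA read 24 hours after dosing by RT-PCR, fluorescent labelling and capillary electrophoresis; bidirectional fitting against DMSO.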

[10] = ATG_TAL_CIS: Attagene CIS-FACTORIAL HepG2 Assay for human TAL Basal Promoter (AID 2282966); conditions: HepG2 Attagene cis-factorial TAL promoter reporter; actives raise or lower the signal;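 also: background control endpoint measuring basal TAL promoter reporter mRNA not a specific factor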
Method in brief: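 Human hepatoma HepG2 cells, transfected with promoter-regulated reporter units, were treated 24 h. Reporter transcript levels, measured through RT-PCR and capillary electrophoresis, were fitted for gain or loss relative to DMSO.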

[11] = ATG_TGFb_CIS: Attagene CIS-FACTORIAL HepG2 Assay for human Transforming Growth Factor (TGF) (AID 2282967); conditions: HepG2 Attagene CIS TGFb reporter, mRNA transcription; actives raise or lower the signal
Method in brief: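 After a 24-hour incubation with compound, transfected HepG2 cells were lysed for RNA; reporter cDNA was amplified, fluorescently end-labeled and separated by CE. DMSO served as baseline for bidirectional fits.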

[12] = ATG_VDRE_CIS: Attagene CIS-FACTORIAL HepG2 Assay for human Vitamin D Receptor Element (VDRE) (AID 2282968); conditions: HepG2 VDRE cis-reporter transcription, actives raise or lower the signal
Method in brief: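 Steps: transfect HepG2 with multiple reporter transcription units; dose chemicals 24 h; isolate RNA; RT-PCR; label with 6-FAM primer extension; HpaI digest; capillary electrophoresis. Curves fitted both directions against DMSO.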

[13] = biological target: Nuclear receptor subfamily 1 group I member 3 (Homo sapiens) (UniProt Q14994); experiment: ATG_CAR_TRANS: Attagene TRANS-FACTORIAL HepG2 Assay for human Constitutive Androstane Receptor (CAR) (AID 2282969; active = hit-call score of the fitted dose curve at least 0.9, where 1 is the maximum;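 also: activators raise reporter mRNA above DMSO so AC50 marks induction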); conditions: HepG2 Attagene TRANS-FACTORIAL CAR reporter
Nuclear receptor subfamily 1 group I member 3 (Homo sapiens), sequence (Q14994 whole entry, looked up, the tested form may be a part): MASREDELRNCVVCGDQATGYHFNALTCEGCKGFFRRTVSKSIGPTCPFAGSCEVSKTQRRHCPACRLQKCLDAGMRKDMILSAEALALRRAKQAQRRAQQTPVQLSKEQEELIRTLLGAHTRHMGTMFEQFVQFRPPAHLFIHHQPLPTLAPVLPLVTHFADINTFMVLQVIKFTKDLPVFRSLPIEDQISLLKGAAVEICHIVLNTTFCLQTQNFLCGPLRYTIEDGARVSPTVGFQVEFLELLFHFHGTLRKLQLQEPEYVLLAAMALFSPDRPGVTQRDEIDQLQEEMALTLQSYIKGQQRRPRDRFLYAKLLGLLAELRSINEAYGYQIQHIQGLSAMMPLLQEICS
Method in brief: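 Steps: transient transfection of HepG2 with multiple GAL4-UAS reporter units; 24 h compound incubation; RNA isolation, RT-PCR, 6-FAM primer extension, HpaI digest; capillary electrophoresis. Gain-of-signal relative to DMSO negative control.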

[14] = biological target: Estrogen receptor (Homo sapiens) (UniProt P03372); experiment: ATG_ERa_TRANS: Attagene TRANS-FACTORIAL HepG2 Assay for human Estrogen Receptor alpha (ERa) (AID 2282970; active = hit-call score of the fitted dose curve at least 0.9, where 1 is the maximum); conditions: HepG2 Attagene TRANS ERa GAL4 reporter, mRNA
Estrogen receptor (Homo sapiens), sequence (P03372 whole entry, looked up, the tested form may be a part): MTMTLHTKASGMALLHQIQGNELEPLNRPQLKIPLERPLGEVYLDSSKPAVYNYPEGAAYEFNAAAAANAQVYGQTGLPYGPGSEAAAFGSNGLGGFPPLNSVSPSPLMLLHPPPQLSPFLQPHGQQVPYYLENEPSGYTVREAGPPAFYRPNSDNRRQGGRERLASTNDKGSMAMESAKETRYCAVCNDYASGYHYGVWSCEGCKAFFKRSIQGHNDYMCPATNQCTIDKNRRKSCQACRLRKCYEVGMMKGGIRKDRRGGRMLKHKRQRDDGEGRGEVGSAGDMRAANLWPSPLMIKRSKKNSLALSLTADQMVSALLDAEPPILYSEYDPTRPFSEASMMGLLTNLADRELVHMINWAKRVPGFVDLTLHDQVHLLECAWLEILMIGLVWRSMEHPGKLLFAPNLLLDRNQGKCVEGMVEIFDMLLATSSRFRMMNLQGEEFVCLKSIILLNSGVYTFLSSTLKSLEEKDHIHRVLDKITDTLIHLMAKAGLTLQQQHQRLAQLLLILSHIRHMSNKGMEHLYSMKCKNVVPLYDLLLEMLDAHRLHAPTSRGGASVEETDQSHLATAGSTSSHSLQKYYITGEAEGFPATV
Method in brief: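 Signal derives from fluorescence of labelled reporter PCR fragments separated by capillary electrophoresis. HepG2 cells transiently carrying multiple GAL4-UAS reporter units were treated 24 hours, and induction above DMSO baseline was fitted as activity.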

[15] = biological target: X-box-binding protein 1 (Homo sapiens) (UniProt P17861); experiment: ATG_Xbp1_CIS: Attagene CIS-FACTORIAL HepG2 Assay for human X-box Binding Protein 1 (XBP1) (AID 2282972); conditions: HepG2 XBP1 cis-element reporter, Attagene multiplex; actives raise or lower the signal
X-box-binding protein 1 (Homo sapiens), sequence (P17861 whole entry, looked up): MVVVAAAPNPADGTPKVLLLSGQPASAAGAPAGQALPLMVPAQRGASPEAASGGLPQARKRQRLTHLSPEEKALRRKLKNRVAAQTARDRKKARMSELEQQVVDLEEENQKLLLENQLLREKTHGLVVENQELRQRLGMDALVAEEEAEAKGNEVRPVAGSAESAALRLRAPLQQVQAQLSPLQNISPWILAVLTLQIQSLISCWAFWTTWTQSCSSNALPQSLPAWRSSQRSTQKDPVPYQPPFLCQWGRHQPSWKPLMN
Method in brief: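 Multiplexed cis-reporter readout in transfected HepG2 liver cells. Exposure lasted 24 hours. Activity in either direction was fitted against DMSO as negative control and baseline.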

[16] = ATG_M_19_TRANS: Attagene TRANS-FACTORIAL HepG2 Assay for M19 Transcription Factor (Internal Marker) (AID 2282974; active = hit-call score of the fitted dose curve at least 0.9, where 1 is the maximum); conditions: HepG2 Attagene TRANS-FACTORIAL M19 internal marker reporter
Method in brief: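 Transfected HepG2 (GAL4-UAS MRTUs), 24 h compound, TriZol RNA, DNase-treated RT, reporter PCR, FAM label, HpaI digest, CE fluorescence; gain vs DMSO.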

[17] = ATG_GAL4_TRANS: Attagene TRANS-FACTORIAL HepG2 Assay for GAL4 (Internal Marker) (AID 2282976; active = hit-call score of the fitted dose curve at least 0.9, where 1 is the maximum); conditions: HepG2 Attagene TRANS GAL4 internal marker reporter
Method in brief: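 Liver HepG2 line bearing multiplexed GAL4-UAS reporter constructs; 24 h chemical treatment. Transcripts were quantified as fluorescent fragments on capillary electrophoresis after RT-PCR and HpaI cut, with activity fitted upward from DMSO.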

[18] = ATG_PXRE_CIS: Attagene CIS-FACTORIAL HepG2 Assay for human Pregnane X Receptor Element (PXRE) (AID 2282957); conditions: HepG2 Attagene CIS-FACTORIAL PXRE reporter, mRNA; actives raise or lower the signal
Method in brief: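 Bidirectional activity, baselined to DMSO, derived from reporter mRNA fluorescence (RT-PCR plus capillary electrophoresis) in HepG2 cells bearing cis-promoter reporter units, 24 h exposure.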

[19] = biological target: Steroid hormone receptor ERR1 (Homo sapiens) (UniProt P11474); experiment: ATG_ERRa_TRANS: Attagene TRANS-FACTORIAL HepG2 Assay for human Estrogen-Related Receptor alpha (ERRa) (AID 2282971; active = hit-call score of the fitted dose curve at least 0.9, where 1 is the maximum); conditions: HepG2 Attagene TRANS reporter, ERRa transactivation
Steroid hormone receptor ERR1 (Homo sapiens), sequence (P11474 whole entry, looked up, the tested form may be a part): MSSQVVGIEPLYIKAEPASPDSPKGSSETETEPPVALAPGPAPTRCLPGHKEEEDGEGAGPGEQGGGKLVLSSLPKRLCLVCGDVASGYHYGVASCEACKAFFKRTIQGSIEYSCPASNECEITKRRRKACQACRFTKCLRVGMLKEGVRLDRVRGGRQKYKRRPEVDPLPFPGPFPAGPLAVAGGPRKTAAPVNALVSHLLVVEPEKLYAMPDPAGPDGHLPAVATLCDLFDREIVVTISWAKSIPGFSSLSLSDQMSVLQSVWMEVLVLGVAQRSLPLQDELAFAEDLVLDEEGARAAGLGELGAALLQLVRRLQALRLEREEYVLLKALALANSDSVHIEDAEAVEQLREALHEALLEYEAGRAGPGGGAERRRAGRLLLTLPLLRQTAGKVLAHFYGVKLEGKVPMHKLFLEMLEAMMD
Method in brief: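 Signal gain relative to DMSO for an ERRa-Gal4 chimeric receptor, read as reporter mRNA by RT-PCR/capillary electrophoresis. Human HepG2 liver cells, transient multiplex reporter transfection, 24 h chemical exposure.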

Measured: AC50

CO[Si](OC)(c1ccccc1)c1ccccc1
not listed: [18] | [19]
inactive: all other assays above

CCCCNc1ccccc1
active: [18] 100 µM
not listed: [16] | [19]
inactive: all other assays above

OCC(F)(F)C(F)(F)C(F)(F)C(F)(F)C(F)(F)C(F)(F)F
active: [1] 282 µM | [6] 234 µM | [10] 239 µM
not listed: [18] | [19]
inactive: all other assays above

OCC(F)(F)C(F)(F)C(F)(F)C(F)F
not listed: [13]
inactive: all other assays above

Cc1ccc(S(=O)(=O)OCC(F)(F)C(F)(F)C(F)(F)C(F)(F)C(F)(F)C(F)F)cc1
active: [18] 1.95 µM
not listed: [16] | [19]
inactive: all other assays above

O=S(=O)(OCC(F)F)C(F)(F)F
not listed: [13] | [16] | [18]
inactive: all other assays above

CC(C)c1ccccc1N
active: [18] 34.9 µM | [12] 35.5 µM
not listed: [16]
inactive: all other assays above
